# In PubChem BioAssay (Tox21):
# Records with an inconclusive call do not appear. Activity calls are given as the source filed them. The call rests on the fitted dose curve. Where a SMILES comes first, the peptide text is derived from it. [ ]: non-standard residue; d: D form. pGlu = O=C1CC[C@@H](C(=O)O)N1
# Target: Progesterone receptor (Homo sapiens) (UniProt P06401)
# Test: qHTS assay to identify small molecule agonists of the progesterone receptor (PR) signaling pathway (AID 1346784); further: nearly all actives have a fitted effect of over 30% in size
# Settings: PR-UAS-bla HEK293T, beta-lactamase FRET ratio, 16 h; series mostly up to 92.4 µM; activation: at the top concentration
# Description: U.S. Tox21 Program National Center for Advancing Translational Sciences [NCATS] NIH Chemical Genomics Center [NCGC] U.S. Environmental Protection Agency [EPA] National Institutes of Environmental Health Sciences [NIEHS] National Toxicology Program [NTP] U.S. Food and Drug Administration [FDA] […] Endocrine disrupting chemicals (EDCs) and their interactions with steroid hormone receptors like PR causes disruption of normal endocrine function. To identify the compounds that activate PR signaling, a PR-UAS-bla GripTite cell line i.e. PR-UAS-bla HEK 293T (Invitrogen, Carlsbad, CA, USA) containing a beta-lactamase reporter gene under the control of an Upstream Activator Sequence (UAS) was used to screen Tox21 10K compound library.
# Tox21 Assay Protocol Summary: PR-UAS-bla HEK 293T cells were dispensed at 3,000 cells/5 uL of assay medium containing 2% charcoal stripped FBS per well into black wall/clear-bottom 1536-well plates using a Multidrop Combi (ThermoFisher Scientific, Waltham, MA) dispenser. After the assay plates were incubated at a 37C and 5% CO2 for 6hr, 23 nL of compounds dissolved in DMSO, positive controls or DMSO only was transferred to the assay plate by a Pintool station (Kalypsys, San Diego, CA). The plates were incubated at 37C and 5% CO2 for 16hr. Then 1 uL of LiveBLAzer B/G FRET substrate was added using a BioRAPTR FRD (Flying Reagent Dispenser, Aurora Discovery, San Diego, CA). After the plates were incubated at room temperature for 2 hours, fluorescence intensity was measured by an Envision plate reader (PerkinElmer, Shelton, CT).
# On the % scale 0 is the no-effect control and ±100 the full control effect.
# Chain of Progesterone receptor (Homo sapiens) (P06401 whole entry, looked up): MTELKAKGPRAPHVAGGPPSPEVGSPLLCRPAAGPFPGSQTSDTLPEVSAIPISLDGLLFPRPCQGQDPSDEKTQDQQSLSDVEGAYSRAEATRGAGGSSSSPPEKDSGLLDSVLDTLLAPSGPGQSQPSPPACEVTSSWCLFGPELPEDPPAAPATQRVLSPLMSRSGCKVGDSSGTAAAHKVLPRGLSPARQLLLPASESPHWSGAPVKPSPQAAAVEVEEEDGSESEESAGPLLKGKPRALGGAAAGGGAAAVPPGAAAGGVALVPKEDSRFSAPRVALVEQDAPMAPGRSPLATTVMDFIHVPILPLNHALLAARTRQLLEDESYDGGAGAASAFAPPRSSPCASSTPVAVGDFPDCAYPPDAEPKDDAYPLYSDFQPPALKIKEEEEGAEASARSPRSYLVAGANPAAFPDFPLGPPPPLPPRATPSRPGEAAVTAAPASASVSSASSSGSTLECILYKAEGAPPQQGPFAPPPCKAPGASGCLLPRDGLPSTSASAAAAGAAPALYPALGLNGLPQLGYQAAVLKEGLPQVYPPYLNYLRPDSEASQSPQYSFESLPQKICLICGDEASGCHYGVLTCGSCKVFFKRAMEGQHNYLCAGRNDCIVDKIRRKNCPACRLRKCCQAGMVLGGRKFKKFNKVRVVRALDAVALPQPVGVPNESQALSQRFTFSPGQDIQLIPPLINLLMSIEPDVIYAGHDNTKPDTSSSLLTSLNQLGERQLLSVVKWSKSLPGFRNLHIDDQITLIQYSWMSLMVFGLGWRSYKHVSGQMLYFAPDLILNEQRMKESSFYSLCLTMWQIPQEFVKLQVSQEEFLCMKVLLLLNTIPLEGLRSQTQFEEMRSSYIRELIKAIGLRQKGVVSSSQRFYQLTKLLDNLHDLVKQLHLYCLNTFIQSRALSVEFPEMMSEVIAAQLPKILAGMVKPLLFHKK
row,Structure (SMILES),activation
1,CC(C)(C)C(=O)Oc1ccc(S(=O)(=O)Nc2ccccc2C(=O)NCC(=O)O)cc1,-1.34% [at 42.5 µM] (inactive)
2,CCOC(=O)C(=O)CCCCCCl,0.143% [at 42.5 µM] (inactive)
3,COCCOC[C@H](CC1(C(=O)NC2CCC(C(=O)O)CC2)CCCC1)C(=O)Oc1ccc2c(c1)CCC2 (stereo not given in full),-1.16% (inactive)
4,CCNC(=O)[C@@H]1CCCN1C(=O)[C@H](CCCN=C(N)N)NC(=O)[C@H](CC(C)C)NC(=O)CNC(=O)[C@H](Cc1ccc(O)cc1)NC(=O)[C@H](CO)NC(=O)[C@H](Cc1c[nH]c2ccccc12)NC(=O)[C@H](Cc1cnc[nH]1)NC(=O)[C@@H]1CCC(=O)N1 ([pGlu]HWSYGLRP-NHEt),-0.669% [at 42.5 µM] (inactive)
5,O=S(=O)(O)c1cc(O)c(O)c(S(=O)(=O)O)c1,-2.87% (inactive)
6,CN(C)C(=O)Oc1ccc[n+](C)c1,0.0206% [at 42.5 µM] (inactive)
7,COc1ccc2cc1Oc1cc3c(cc1OC)CC[N+](C)(C)[C@H]3Cc1ccc(cc1)Oc1c(OC)c(OC)cc3c1[C@@H](C2)[N+](C)(C)CC3,-2.62% [at 42.5 µM] (inactive)
8,CCCCc1ccc2c(n1)[C@@H](c1ccc(OC)cc1C[C@H](C)C(=O)O)[C@H](C(=O)O)[C@H]2c1ccc2c(c1)OCO2,-2.05% (inactive)
9,NC(=O)NC1N=C([O][Al])NC1=O (stereo not given),0.103% [at 42.5 µM] (inactive)
10,O=S(=O)(O)c1cccc(S(=O)(=O)O)c1,-2.26% (inactive)
11,C[N+]12CCC(CC1)C(OC(=O)C(O)(c1ccccc1)c1ccccc1)C2 (stereo not given),-0.339% [at 42.5 µM] (inactive)
12,CCCCOCCOC(=O)CCCCCCCCC(=O)OCCOCCCC,0.368% (inactive)
13,Nc1ccn([C@@H]2O[C@H](CO)[C@@H](O)C2O)c(=O)n1 (stereo not given in full),-5.25% (inactive)
14,C[N+]1(C)[C@@H]2CC(OC(=O)[C@H](CO)c3ccccc3)C[C@H]1[C@@H]1O[C@@H]12 (stereo not given in full),-2.65% [at 42.5 µM] (inactive)
15,OCCc1ccccn1,0.14% (inactive)
16,CCOC(=O)c1cnc2c(cnn2CC)c1NN=C(C)C,2% [at 42.5 µM] (inactive)
17,CC1=C(C/C=C(\C)CCC[C@H](C)CCC[C@H](C)CCCC(C)C)C(=O)c2ccccc2C1=O,-0.641% [at 42.5 µM] (inactive)
18,C=C(C)C(=O)OCCOCCOCCOCCOC(=O)C(=C)C,-0.0566% (inactive)
19,C=C(C)C(=O)OCC1CCCO1 (stereo not given),-0.622% (inactive)
20,CNCCO,-0.398% (inactive)

row,Structure (SMILES),activation
1,CCCO[Si](OCCC)(OCCC)OCCC,0.902% (inactive)
2,O=C(O)CNC(=O)c1ccccc1,0.747% [at 42.5 µM] (inactive)
3,C1CCC2(CCCCO2)OC1,0.924% (inactive)
4,CCC(C)(CN(C)C)OC(=O)c1ccccc1 (stereo not given),-0.759% [at 42.5 µM] (inactive)
5,C=C[Si](OC(C)=O)(OC(C)=O)OC(C)=O,0.513% (inactive)
6,Nc1ccn([C@@H]2O[C@H](CO)[C@@H](O)[C@@H]2O)c(=O)n1,-6.59% (inactive)
7,O=C1NC(=O)C2CC=CCC12 (stereo not given),-0.458% (inactive)
8,CCCCc1nc(Cl)c(CO)n1Cc1ccc(-c2ccccc2-c2nn[nH]n2)cc1,-1.31% [at 42.5 µM] (inactive)
9,CC1=NN(c2cc(S(=O)(=O)O)ccc2Cl)C(=O)C1N=Nc1ccccc1 (stereo not given),-0.115% (inactive)
10,O=C1c2ccccc2C(=O)c2cc(O)ccc21,10% (inactive)
11,CN(C)C(=O)Oc1cccc([N+](C)(C)C)c1,-0.694% [at 42.5 µM] (inactive)
12,Cc1ccc(C(=O)Nc2ccc(S(=O)(=O)O)c3cc(S(=O)(=O)O)cc(S(=O)(=O)O)c23)cc1NC(=O)c1cccc(NC(=O)Nc2cccc(C(=O)Nc3cc(C(=O)Nc4ccc(S(=O)(=O)O)c5cc(S(=O)(=O)O)cc(S(=O)(=O)O)c45)ccc3C)c2)c1,0.121% [at 42.5 µM] (inactive)
13,CCCc1ncc(C[n+]2ccccc2C)c(N)n1,-0.486% [at 42.5 µM] (inactive)
14,CCCCOC(=O)CCC(C)=O,1.21% (inactive)
15,CCN1C=CN(C)C1C (stereo not given),-2.6% (inactive)
16,CC(C)COC(=O)c1ccc(N)cc1,-1.74% [at 42.5 µM] (inactive)
17,CC(=O)N1C[C@H](O)C[C@H]1C(=O)O,1.6% [at 42.5 µM] (inactive)
18,COc1c(N2CCNC(C)C2)c(F)cc2c(=O)c(C(=O)O)cn(C3CC3)c12 (stereo not given),1.22% [at 42.5 µM] (inactive)
19,NCCCC(N)(C(=O)O)C(F)F (stereo not given),-1.3% [at 42.5 µM] (inactive)
20,O=C(O)CNC(=O)c1ccc(CO)o1,0.0551% (inactive)
